# From the supplement of paper PMC10037445
# Over roughly 2,900 compounds, “NF-kB SEAP reporter activity, fold change vs agonist alone” has its median near 0.99; the highest 2% begin near 2.6. For the sample, the highest values were picked, then their nearest neighbours and some compounds at random.
# Tests used:
# RAW-Dual [1] = assay: NF-kB SEAP reporter activity, fold change vs agonist alone; cytotoxicity flag (confluency mask): cytotoxic (confluency <70% of control); higher = enhanced NF-kB activity
# In short: (§1)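 After 50 nL of library stock was delivered by pin tool to RAW-Dual macrophages (50,000 cells/well, DMEM, 384-well plates), a PRR agonist was added 1 h later and the plates were kept at 37 °C, 5% CO2. Twenty hours later, IRF was read from supernatant by QuantiLuc luminescence and NF-κB by QuantiBlue absorbance at 620 nm. Reporter activity is stated as fold change over agonist-alone wells. Wells with IncuCyte confluency under 70% of agonist controls in both mask sets were counted as cytotoxic.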
# RAW-Dual [2] = assay: NF-kB SEAP reporter activity, fold change vs agonist alone; higher = enhanced NF-kB activity
# In short: as §1
# RAW-Dual [3] = assay: NF-kB SEAP reporter activity, fold change vs agonist alone; cytotoxicity flag (confluency mask): not cytotoxic; higher = enhanced NF-kB activity
# In short: as §1
# [4] = agonist: ODN 1826 (TLR9) 0.5 ug/mL
# [5] = agonist: Pam2CSK4 (TLR2/6) 0.1 ug/mL
# [6] = agonist: Pam3CSK4 (TLR2/1) 0.1 ug/mL
# [7] = library stock concentration (final ~1000-fold dilution): 10 mM, cytotoxicity flag (confluency mask): not cytotoxic, agonist: Imiquimod (TLR7) […]
# [8] = library stock concentration (final ~1000-fold dilution): 10 mM, cytotoxicity flag (confluency mask): not cytotoxic, agonist: MPLA (TLR4) […]
structure (smiles),measurement,setting,value
O=S(=O)(NCCN1CCNCC1)c1ccc(NC2CCCCC2)c(NCc2ccccc2)c1 (library stock concentration (final ~1000-fold dilution): 10 mM),NF-kB SEAP reporter activity,RAW-Dual [1]; agonist: LPS (TLR4) 0.1 ug/mL,1.57
same,NF-kB SEAP reporter activity,RAW-Dual [1]; [4],1.13
same,NF-kB SEAP reporter activity,RAW-Dual [1]; [5],1.04
same,NF-kB SEAP reporter activity,RAW-Dual [1]; [6],1.73
O=S(=O)(NCCN1CCNCC1)c1ccc(NC2CCCCC2)c(NCc2ccccc2)c1,NF-kB SEAP reporter activity,"RAW-Dual [2]; library stock concentration (final ~1000-fold dilution): 10 mM, cytotoxicity flag (confluency mask): cytotoxic (confluency <70% of control), agonist: Imiquimod (TLR7) […]",1.27
same,NF-kB SEAP reporter activity,"RAW-Dual [2]; library stock concentration (final ~1000-fold dilution): 10 mM, cytotoxicity flag (confluency mask): cytotoxic (confluency <70% of control), agonist: MPLA (TLR4) […]",2.03
CN(C)CCCSC(=N)N.Cl.Cl,NF-kB SEAP reporter activity,RAW-Dual [2]; [7],0.831
same,NF-kB SEAP reporter activity,RAW-Dual [2]; [8],0.973
CN(C)CCCSC(=N)N.Cl.Cl (library stock concentration (final ~1000-fold dilution): 10 mM),NF-kB SEAP reporter activity,RAW-Dual [3]; agonist: LPS (TLR4) 0.1 ug/mL,1.14
same,NF-kB SEAP reporter activity,RAW-Dual [3]; [4],0.97
same,NF-kB SEAP reporter activity,RAW-Dual [3]; [5],1.01
same,NF-kB SEAP reporter activity,RAW-Dual [3]; [6],0.975
CC(C)CC(NC(=O)C1OC1C(=O)O)C(=O)NCCCCNC(=N)N (stereo not given) (library stock concentration (final ~1000-fold dilution): 10 mM),NF-kB SEAP reporter activity,RAW-Dual [3]; agonist: LPS (TLR4) 0.1 ug/mL,0.999
same,NF-kB SEAP reporter activity,RAW-Dual [3]; [4],1.01
same,NF-kB SEAP reporter activity,RAW-Dual [3]; [5],1.12
same,NF-kB SEAP reporter activity,RAW-Dual [3]; [6],1.12
CC(C)CC(NC(=O)C1OC1C(=O)O)C(=O)NCCCCNC(=N)N (stereo not given),NF-kB SEAP reporter activity,RAW-Dual [2]; [7],0.971
same,NF-kB SEAP reporter activity,RAW-Dual [2]; [8],1.11
CC(=O)C(=O)Oc1ccccc1C(=O)O,NF-kB SEAP reporter activity,RAW-Dual [2]; [7],1.46
same,NF-kB SEAP reporter activity,RAW-Dual [2]; [8],1.68
CC(=O)C(=O)Oc1ccccc1C(=O)O (library stock concentration (final ~1000-fold dilution): 10 mM),NF-kB SEAP reporter activity,RAW-Dual [3]; agonist: LPS (TLR4) 0.1 ug/mL,1.07
same,NF-kB SEAP reporter activity,RAW-Dual [3]; [4],1.04
same,NF-kB SEAP reporter activity,RAW-Dual [3]; [5],0.887
same,NF-kB SEAP reporter activity,RAW-Dual [3]; [6],1.12
O=S(=O)(N=Cc1c(O)ccc2ccccc12)c1cccs1,NF-kB SEAP reporter activity,RAW-Dual [2]; [7],0.768
same,NF-kB SEAP reporter activity,RAW-Dual [2]; [8],1.03
O=C(N/N=C/c1c(O)ccc2ccccc12)c1ccncc1,NF-kB SEAP reporter activity,RAW-Dual [2]; [7],2.57
same,NF-kB SEAP reporter activity,RAW-Dual [2]; [8],1.75
O=C(N/N=C/c1c(O)ccc2ccccc12)c1ccncc1 (library stock concentration (final ~1000-fold dilution): 10 mM),NF-kB SEAP reporter activity,RAW-Dual [3]; agonist: LPS (TLR4) 0.1 ug/mL,2.18
same,NF-kB SEAP reporter activity,RAW-Dual [3]; [4],2
same,NF-kB SEAP reporter activity,RAW-Dual [3]; [5],1.15
same,NF-kB SEAP reporter activity,RAW-Dual [3]; [6],1.92
O=S(=O)(N=Cc1c(O)ccc2ccccc12)c1cccs1 (library stock concentration (final ~1000-fold dilution): 10 mM),NF-kB SEAP reporter activity,RAW-Dual [3]; agonist: LPS (TLR4) 0.1 ug/mL,1.28
same,NF-kB SEAP reporter activity,RAW-Dual [3]; [4],0.662
same,NF-kB SEAP reporter activity,RAW-Dual [3]; [5],1.04
same,NF-kB SEAP reporter activity,RAW-Dual [3]; [6],0.853
NNC(=O)c1ccncc1 (library stock concentration (final ~1000-fold dilution): 10 mM),NF-kB SEAP reporter activity,RAW-Dual [3]; agonist: LPS (TLR4) 0.1 ug/mL,1.22
same,NF-kB SEAP reporter activity,RAW-Dual [3]; [4],1.05
same,NF-kB SEAP reporter activity,RAW-Dual [3]; [5],1.09
same,NF-kB SEAP reporter activity,RAW-Dual [3]; [6],1.05
NNC(=O)c1ccncc1,NF-kB SEAP reporter activity,RAW-Dual [2]; [7],0.948
same,NF-kB SEAP reporter activity,RAW-Dual [2]; [8],1.05
Cl.c1ccc2c(-c3cnn4cc(-c5ccc(N6CCNCC6)cc5)cnc34)ccnc2c1 (library stock concentration (final ~1000-fold dilution): 10 mM water),NF-kB SEAP reporter activity,RAW-Dual [3]; agonist: LPS (TLR4) 0.1 ug/mL,0.64
same,NF-kB SEAP reporter activity,RAW-Dual [3]; [4],0.253
same,NF-kB SEAP reporter activity,RAW-Dual [3]; [5],0.171
same,NF-kB SEAP reporter activity,RAW-Dual [3]; [6],0.354
Cl.c1ccc2c(-c3cnn4cc(-c5ccc(N6CCNCC6)cc5)cnc34)ccnc2c1,NF-kB SEAP reporter activity,"RAW-Dual [2]; library stock concentration (final ~1000-fold dilution): 10 mM water, cytotoxicity flag (confluency mask): not cytotoxic, agonist: Imiquimod (TLR7) […]",0.986
same,NF-kB SEAP reporter activity,"RAW-Dual [2]; library stock concentration (final ~1000-fold dilution): 10 mM water, cytotoxicity flag (confluency mask): not cytotoxic, agonist: MPLA (TLR4) […]",0.571
CC(C)(C)C1NC(=O)OC2CCCC2OC/C=C/C(F)(F)c2nc3ccccc3nc2OC2CC(C(=O)NC3(C(=O)NS(=O)(=O)C4(C)CC4)CC3C(F)F)N(C2)C1=O (stereo not given) (library stock concentration (final ~1000-fold dilution): 10 mM),NF-kB SEAP reporter activity,RAW-Dual [3]; agonist: LPS (TLR4) 0.1 ug/mL,1.29
same,NF-kB SEAP reporter activity,RAW-Dual [3]; [4],2.62
same,NF-kB SEAP reporter activity,RAW-Dual [3]; [5],0.986
same,NF-kB SEAP reporter activity,RAW-Dual [3]; [6],2.09
CC(C)(C)C1NC(=O)OC2CCCC2OC/C=C/C(F)(F)c2nc3ccccc3nc2OC2CC(C(=O)NC3(C(=O)NS(=O)(=O)C4(C)CC4)CC3C(F)F)N(C2)C1=O (stereo not given),NF-kB SEAP reporter activity,RAW-Dual [2]; [7],2.27
same,NF-kB SEAP reporter activity,RAW-Dual [2]; [8],2.15
C=CC1CC1(NC(=O)C1CC2CN1C(=O)C(C(C)(C)C)NC(=O)OC1CC1CCCCCc1nc3ccc(OC)cc3nc1O2)C(=O)NS(=O)(=O)C1CC1 (stereo not given) (library stock concentration (final ~1000-fold dilution): 10 mM),NF-kB SEAP reporter activity,RAW-Dual [3]; agonist: LPS (TLR4) 0.1 ug/mL,1.3
same,NF-kB SEAP reporter activity,RAW-Dual [3]; [4],1.46
same,NF-kB SEAP reporter activity,RAW-Dual [3]; [5],0.913
same,NF-kB SEAP reporter activity,RAW-Dual [3]; [6],0.835
C=CC1CC1(NC(=O)C1CC2CN1C(=O)C(C(C)(C)C)NC(=O)OC1CC1CCCCCc1nc3ccc(OC)cc3nc1O2)C(=O)NS(=O)(=O)C1CC1 (stereo not given),NF-kB SEAP reporter activity,RAW-Dual [2]; [7],1.3
same,NF-kB SEAP reporter activity,RAW-Dual [2]; [8],1.22
